Screening results deposited in PubChem by several laboratories.
This is a sample that favours compounds with a hit; in the whole collection about 3.8% have one here.
ADAM17 inh: ADAM17 inhibitors, primary screen, biochemical, QFRET. inhibition, % at 6.95 µM. 370,000 tested, 0.83% active. Disintegrin and metalloproteinase domain-containing protein 17 (Homo sapiens), P78536. recombinant ADAM17, EDANS/DABCYL FRET peptide cleavage;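 active = inhibition above the mean of compounds lying between control limits plus 3 SD, set per campaign, cut at about 8.5% in these data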;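 also: 0% = DMSO-only wells as the low control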
Target sequence (P78536 215-824 limits assumed): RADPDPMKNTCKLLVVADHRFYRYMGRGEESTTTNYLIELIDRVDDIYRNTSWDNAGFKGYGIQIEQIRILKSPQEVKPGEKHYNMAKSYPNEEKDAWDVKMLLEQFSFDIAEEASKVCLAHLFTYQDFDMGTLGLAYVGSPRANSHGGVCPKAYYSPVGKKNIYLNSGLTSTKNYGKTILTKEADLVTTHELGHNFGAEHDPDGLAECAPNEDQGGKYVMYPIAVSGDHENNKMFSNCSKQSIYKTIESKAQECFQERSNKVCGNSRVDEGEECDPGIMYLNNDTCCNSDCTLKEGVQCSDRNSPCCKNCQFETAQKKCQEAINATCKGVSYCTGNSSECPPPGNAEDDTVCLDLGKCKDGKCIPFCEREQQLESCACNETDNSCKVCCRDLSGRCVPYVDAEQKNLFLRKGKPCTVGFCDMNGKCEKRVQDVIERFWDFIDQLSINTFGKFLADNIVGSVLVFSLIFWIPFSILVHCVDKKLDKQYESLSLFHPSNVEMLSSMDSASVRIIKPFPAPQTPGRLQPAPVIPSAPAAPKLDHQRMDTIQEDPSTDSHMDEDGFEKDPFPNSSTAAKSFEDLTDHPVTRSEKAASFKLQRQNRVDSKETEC
ADAM10 inh: human ADAM10 inhibitors, primary screen, biochemical, QFRET, HTS; Disintegrin and metalloproteinase domain-containing protein 10 (Homo sapiens), O14672; recombinant ADAM10, EDANS/DABCYL FRET peptide cleavage, 3 h; inhibition, % at 7 µM; 370,000 tested, 0.62% active;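 active = inhibition above a per-campaign cutoff equal to the mean of compounds falling between control-based bounds plus 3 SD, cut at about 20% in these data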;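 also: 0% = DMSO wells while the 100% control is not disclosed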
FGF22 binding: binders of human FGF22 protein, primary screen, FGF22 synaptogenesis inhibitor project, biophysical, thermal shift, single point; recombinant FGF22 thermal shift, SYPRO orange fluorescence; percent of sucrose octasulfate shift, DMSO zero; Fibroblast growth factor 22 (Homo sapiens), Q9HCT0; AID 651658, 2012; 340,000 tested, 1.5% active; activity (Tm shift, normalised), % at 9.99 µM;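 active = mean Tm shift, scaled 0 neutral to 100 positive control, at about 1.3% or above, every replicate too, limit read from the data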
Ecoli rRNA inh: reduced GFP signal of wild-type E. coli, primary screen, bacterial rRNA inhibitor project, GFP/RFP fluorescence, OD600, single point; 350,000 tested, 1.6% active; E. coli WT GFP vs humanized-ribosome RFP mutants, 24 h; hits give low values; DMSO median 0, no signal -100; GFP signal change (wild-type ribosome), % (test concentration not listed);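 active = significant combined selectivity score with lowered wild-type GFP, culture density cut under 30%, mutant RFP and density less affected; inactive = any of these conditions unmet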
proKLK7 act: proKLK7 zymogen activators, primary screen, biochemical, fluorescence intensity | Kallikrein-7 (Homo sapiens), P49862 | purified proKLK7, EDANS-DABCYL substrate fluorescence; 100% is mature enzyme control, 0% vehicle | activation, % at 7 µM | 370,000 tested, 0.9% active | AID 652039, 2013;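 active = activation above the mean of all tested compounds plus 3 SD, computed per campaign excluding outliers beyond control limits, cut at about 13% in these data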
ADAM10 confirm: human ADAM10 inhibitors, confirmation, biochemical, QFRET, triplicate; shares compounds with ADAM10 inh; ADAM10 QFRET peptide cleavage, EDANS fluorescence; inhibition, % at 6.95 µM; 2,100 tested, 1% active; AID 743208, 2013;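 active = inhibition above about 20% chosen separately for each screening run, limit read from the data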;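 also: 0% = DMSO wells and 100% = marimastat wells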
ADAM17 ctr: ADAM17 inhibitors, counter-screen for ADAM10 exosite inhibitor project, biochemical, QFRET, high throughput. shares compounds with ADAM10 inh. ADAM17 QFRET peptide cleavage, EDANS fluorescence. inhibition, % at 6.95 µM. 2,100 tested, 0.5% active. AID 743214, 2013;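 active = mean triplicate inhibition above the solvent-only control wells' mean plus 3 SD, cut at about 12% in these data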;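 also: 0% = DMSO wells and 100% = marimastat wells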
ADAM10 ctr: ADAM10 inhibitors, counter-screen for ADAM17 exosite inhibitor project, biochemical, FRET, human ADAM10; recombinant ADAM10, EDANS/DABCYL FRET peptide cleavage, 3 h; AID 743256, 2014; shares compounds with ADAM17 inh; 2,900 tested, 47% active; inhibition, % at 6.95 µM;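 active = mean inhibition over the triplicate runs exceeds the activity threshold set in the earlier primary screen, cut at about 20% in these data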;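 also: 0% = DMSO wells and 100% = marimastat wells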
ADAM17 confirm: ADAM17 inhibitors, hit retest, confirmation, biochemical, QFRET peptide cleavage; inhibition, % at 6.95 µM; recombinant ADAM17, EDANS/DABCYL QFRET peptide cleavage; shares compounds with ADAM17 inh; 2,900 tested, 65% active; AID 743257, 2014;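 active = mean inhibition across replicates above the hit cutoff set in the primary screen, cut at about 8.5% in these data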;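 also: 0% = DMSO wells and 100% = marimastat wells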
The depositor's hits bear a star; . = no result shown.

SMILES	ADAM17 inh	ADAM10 inh	FGF22 binding	Ecoli rRNA inh	proKLK7 act	ADAM10 confirm	ADAM17 ctr	ADAM10 ctr	ADAM17 confirm
Cc1cc(C(=O)COC(=O)c2ccc(O)cc2)c(C)n1CC1COc2ccccc2O1 (centres undefined)	20*	26*	0	-7	0	7	3	13	8
CCOC(=O)C1=CCN(S(=O)(=O)c2ccccc2Br)C1c1ccc(Cl)c(Cl)c1 (centres undefined)	1	-6	0	-3	0	.	.	.	.
FC(F)(F)c1cccc(NC(=S)NCC2COc3ccccc3O2)c1 (centres undefined)	9.2*	28*	.	.	0	10	3	44*	18*
Cc1cc(C)c(CN2CCN(C(=O)Cn3cnc4c(NCc5ccccc5)ncnc43)CC2)c(C)c1	16*	28*	0	-20	0	3	1	29*	14*
CN(C)c1ccc(NC(=O)c2cn(-c3ccccc3)nc2-c2cccs2)cc1	13*	28*	.	.	0	14	6	20	9.7*
Cc1ccc(NC(=O)c2cc(-c3cc(Cl)ccc3O)n[nH]2)cc1C	2	-5	0	0	0	.	.	.	.
CCN1CCN(CC(O)COCc2cc(OC)c(OC)c(OC)c2)CC1 (centres undefined)	-2	4	0	-1	0	.	.	.	.
COc1ccc(NS(=O)(=O)c2cc(C(=O)OC(C)C(=O)N3CCOCC3)ccc2Cl)cc1 (centres undefined)	-4	-10	0	5	1	.	.	.	.
COc1ccc(S(=O)(=O)N[C@H]2C=C[C@@H](CC(=O)NCCc3ccncc3)O[C@H]2CO)cc1	.	.	0	-2	.	.	.	.	.
Cc1ccc(NC(=S)NCc2ccccn2)cc1	-1	-7	.	.	-1	.	.	.	.
O=C(Nc1cc(Cl)ccc1-n1cncn1)c1cccc(S(=O)(=O)N2CCOCC2)c1	-5	93*	0	0	-1	-1	0	.	.
CCCCOc1ccc(Cc2c(COCC)[nH]c(=S)[nH]c2=O)cc1	1	5	.	6	0	.	.	.	.
Cc1ccccc1NC(=S)NCCC(c1ccccc1)c1ccccc1	16*	37*	.	.	1	7	3	8	7
CN(C)CC(=O)Nc1ccc2c(c1)[C@@H]1C[C@@H](CC(=O)NCc3cccnc3)O[C@@H](CO)[C@@H]1O2	.	.	0	4	.	.	.	.	.
CC(C)C[C@H](NC(=O)c1[nH]cnc1C(=O)N[C@@H](C)C(=O)OCc1ccccc1)C(=O)OCc1ccccc1	12*	25*	0	2	0	10	3	40*	21*
COc1ccc(OC(=O)N(C)C[C@H]2OCc3cn(nn3)CCCC(=O)N([C@@H](C)CO)C[C@H]2C)cc1	.	.	0	-1	.	.	.	.	.
C=CCC[C@H](Cc1ccc(F)cc1)C(=O)OC[C@@H](Cc1c[nH]c2ccccc12)NC(=O)[C@H](CC=C)CC(=O)N(CCO)Cc1ccccc1	25*	43*	0	17	0	11	3	61*	35*
CC(C)(C)OC(=O)[C@H](Cc1ccccc1)NC(=O)c1nc[nH]c1C(=O)NC1CCN(C(=O)OC(C)(C)C)CC1	11*	24*	0	8	1	5	1	50*	23*
O=S(=O)(N[C@H]1CC[C@H](CCn2cc(-c3cccc(F)c3)nn2)O[C@H]1CO)c1ccc(F)cc1	.	.	0	-9	.	.	.	.	.
Cc1cc(C)cc(NC(=S)N2CCN(C(=O)c3ccco3)CC2)c1	0	7	0	8	1	.	.	.	.
Cc1ccc(C(=O)Oc2cccc(NC(=O)c3ccccc3)c2)cc1C	13*	25*	.	.	0	9	2	24*	14*
Cc1ccc(S(=O)(=O)Nc2ccc(SC(F)F)cc2)c(C)c1	11*	27*	.	.	0	3	2	23*	11*
CC(C)(CO)CNC(=O)CCc1nnc(Cc2ccc(-c3ccccc3)cc2)o1	-3	0	43	-10	0	.	.	.	.
CO[C@@H]1CN(C)C(=O)c2ccc(NC(=O)c3cccc(Oc4ccccc4)c3)cc2OC[C@@H](C)NC[C@H]1C	.	.	0	-10	.	.	.	.	.
Cc1cccc(NC(=O)C2C(c3ccccc3)C2(Cl)Cl)c1 (centres undefined)	11*	21*	0	-49	0	5	2	24*	14*
CCO[C@H]1OC(C(=O)N2CCN(Cc3ccc4c(c3)OCO4)CC2)=C[C@@H](c2ccc(Br)cc2)[C@@H]1CCCO	9.2*	25*	0	-22	0	0	0	13	7
CCC(=O)Nc1ccc2c(c1)OC[C@@H](C)N(C(=O)CC)C[C@H](C)[C@@H](OC)CN(C)C2=O	.	.	.	3	.	.	.	.	.
C[C@H]1CC=CC[C@H](c2ccccc2)NC(=O)[C@H](Cc2ccccc2)N(C)C(=O)c2ccccc2O1 (mixture of isomers)	.	.	.	-7	.	.	.	.	.
CC(C)C#Cc1ccc2c(c1)O[C@H](CN(C)C(=O)c1cccc(F)c1)[C@H](C)CN([C@@H](C)CO)S2(=O)=O	.	.	0	0	.	.	.	.	.
